Measurements from PubChem BioAssay (EPA / NIEHS).
Inconclusive results are not listed. The source made the active and inactive calls. Rule for the calls, unless noted: active = hit-call score of the fitted dose curve at least 0.9, where 1 is the maximum; inconclusive = response in the unintended direction; inactive = score below 0.9.

Tests used:
[1] = biological target: human Peroxisome Proliferator-activated Receptor delta (PPARd), PPARD (gene 5467) (UniProt Q03181); experiment: ATG_PPARd_TRANS: Attagene TRANS-FACTORIAL HepG2 Assay for human Peroxisome Proliferator-activated Receptor delta (PPARd) (AID 2283002)
In short: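 HepG2 cells transiently transfected with multiplexed GAL4-UAS reporter units and exogenous chimeric NR-Gal4 proteins; 24 h compound exposure. Reporter mRNA measured by RT-PCR, 6-FAM labelling, HpaI digestion and capillary electrophoresis; gain of signal versus DMSO.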

[2] = biological target: Peroxisome proliferator-activated receptor gamma (Homo sapiens) (UniProt P37231); experiment: ATG_PPARg_TRANS: Attagene TRANS-FACTORIAL HepG2 Assay for human Peroxisome Proliferator-activated Receptor-gamma (PPARg) (AID 2283007)
In short: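 After 24 h of chemical exposure, transfected HepG2 cells carrying PPARγ-Gal4 chimera reporter constructs are lysed for RNA. Reporter transcripts are measured by RT-PCR and capillary electrophoresis with fluorescent labelling, and gain of signal is fitted versus DMSO.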

[3] = biological target: Nuclear receptor subfamily 1 group I member 2 (Homo sapiens) (UniProt O75469); experiment: ATG_PXR_TRANS: Attagene TRANS-FACTORIAL HepG2 Assay for human Pregnane X Receptor (PXR) (AID 2283008)
In short: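 HepG2 cells transiently transfected with GAL4-UAS reporter units and PXR-Gal4 chimera, exposed 24 h. Reporter mRNA quantified by RT-PCR, fluorescent labelling, HpaI digestion and capillary electrophoresis; gain of signal vs DMSO.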

[4] = biological target: human RAR-related Orphan Receptor beta (RORb), RORB (gene 6096) (UniProt Q92753); experiment: ATG_RORb_TRANS: Attagene TRANS-FACTORIAL HepG2 Assay for human RAR-related Orphan Receptor beta (RORb) (AID 2283010)
In short: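 HepG2 cells transiently transfected with GAL4-UAS reporter units expressing chimeric NR-Gal4 protein; reporter mRNA measured 24 h after dosing by RT-PCR, 6-FAM labelling and capillary electrophoresis. Gain-of-signal fitted relative to DMSO baseline.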

[5] = biological target: human RAR-related Orphan Receptor gamma (RORg), RORC (gene 6097) (UniProt P51449); experiment: ATG_RORg_TRANS: Attagene TRANS-FACTORIAL HepG2 Assay for human RAR-related Orphan Receptor gamma (RORg) (AID 2283011)
In short: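 First, HepG2 liver cells were transfected with GAL4-UAS-driven reporter constructs and the RORg-Gal4 fusion. Next, they were treated with chemical for 24 h. Finally, reporter mRNA was quantified by RT-PCR and capillary electrophoresis, with upward activity fitted against DMSO.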

[6] = biological target: Retinoic acid receptor RXR-alpha (Homo sapiens) (UniProt P19793); experiment: ATG_RXRa_TRANS: Attagene TRANS-FACTORIAL HepG2 Assay for human Retinoid X Receptor alpha (RXRa) (AID 2283012)
In short: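 HepG2 cells transiently transfected with GAL4-UAS reporter units and chimeric RXRa-Gal4 protein, treated 24 h. Reporter mRNA measured by RT-PCR, fluorescent labelling, HpaI digestion and capillary electrophoresis. Induction fitted against DMSO.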

[7] = biological target: human Retinoid X Receptor beta (RXRb), RXRB (gene 6257) (UniProt P28702); experiment: ATG_RXRb_TRANS: Attagene TRANS-FACTORIAL HepG2 Assay for human Retinoid X Receptor beta (RXRb) (AID 2283013)
In short: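 HepG2 cells were transiently transfected with multiplexed GAL4-UAS reporters and a chimeric RXRb-Gal4 construct, then exposed for 24 h. Reporter mRNA was quantified by RT-PCR, FAM labeling, HpaI digestion and capillary electrophoresis; gain of signal was scored against DMSO.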

[8] = biological target: human Thyroid Receptor alpha (THRa1), THRA (gene 7067) (UniProt P10827); experiment: ATG_THRa1_TRANS: Attagene TRANS-FACTORIAL HepG2 Assay for human Thyroid Receptor alpha (THRa1) (AID 2283014)
In short: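 Reporter transcript induction, read by capillary electrophoresis of 6-FAM-labelled RT-PCR products, reflects activity of a transfected THRa1-Gal4 fusion in HepG2 liver cells. Cells were dosed for 24 h; activity was fitted in the positive direction against DMSO.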

[9] = read-out: Intercellular Adhesion Molecule 1 (ICAM1), ICAM1 (gene 3383); experiment: BSK_3C_ICAM1: BioMAP Diversity Plus: 3C Assay for Intercellular Adhesion Molecule 1 (ICAM1) Biomarker Activity (AID 2283003; active = hit-call score of the fitted dose curve at least 0.9, where 1 is the maximum; inactive = score below 0.9); settings: primary human endothelial cells (HUVEC); actives raise or lower the signal
In short: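 HUVEC primary cells stimulated under 3C conditions; ICAM1 measured by ELISA 24 h after compound dosing. Curves fitted bidirectionally against the DMSO baseline. Overt cytotoxicity checked by SRB staining of parallel cultures.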

[10] = BSK_3C_Proliferation: Cell Proliferation Assessment in the BioMAP Diversity Plus: 3C Assay (AID 2283006; active = hit-call score of the fitted dose curve at least 0.9, where 1 is the maximum; inactive = score below 0.9); settings: primary human endothelial cells (HUVEC)
In short: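 Subconfluent HUVEC (3C system) cultured with chemical; relative cell number read at 48 h by sulforhodamine B total-protein staining (0.1% SRB after 10% TCA fixation, 560 nm). Bidirectional fit relative to DMSO.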

[11] = read-out: Interleukin-1 alpha (IL1a), IL1A (gene 3552); experiment: BSK_BE3C_IL1a: BioMAP Diversity Plus: BE3C Assay for Interleukin-1 alpha (IL1a) Biomarker Activity (AID 2283016; active = hit-call score of the fitted dose curve at least 0.9, where 1 is the maximum; inactive = score below 0.9); settings: primary human bronchial epithelial cells; actives raise or lower the signal
In short: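 Human primary bronchial epithelial cells, 24 h chemical exposure; IL-1a quantified by ELISA, fitted bidirectionally against DMSO. Cytotoxicity assessed in parallel by SRB total-protein staining at the time of measurement.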

[12] = read-out: Monocyte Chemoattractant Protein-1 (MCP1), CCL2 (gene 6347); experiment: BSK_3C_MCP1: BioMAP Diversity Plus: 3C Assay for Monocyte Chemoattractant Protein-1 (MCP1) Biomarker Activity (AID 2283017; active = hit-call score of the fitted dose curve at least 0.9, where 1 is the maximum; inactive = score below 0.9); settings: primary human endothelial cells (HUVEC); actives raise or lower the signal
In short: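 ELISA read-out of MCP-1 from human umbilical vein endothelial cell cultures harvested 24 h post-dosing. Gain or loss of signal was fitted relative to DMSO.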

[13] = read-out: Monocyte Chemoattractant Protein-1 (MCP1), CCL2 (gene 6347); experiment: BSK_4H_MCP1: BioMAP Diversity Plus: 4H Assay for Monocyte Chemoattractant Protein-1 (MCP1) Biomarker Activity (AID 2283018; active = hit-call score of the fitted dose curve at least 0.9, where 1 is the maximum; inactive = score below 0.9); settings: primary human endothelial cells (HUVEC); actives raise or lower the signal
In short: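 Human umbilical vein endothelial cells (4H system) exposed to chemicals for 24 h in 96-well format. MCP-1 measured by ELISA; bidirectional fitting against DMSO, with SRB total-protein staining in parallel cultures for cytotoxicity.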

[14] = read-out: Human Leukocyte Antigen - DR isotype (HLADR), HLA-DRA (gene 3122); experiment: BSK_3C_HLADR: BioMAP Diversity Plus: 3C Assay for Human Leukocyte Antigen - DR isotype (HLADR) Biomarker Activity (AID 2283019; active = hit-call score of the fitted dose curve at least 0.9, where 1 is the maximum; inactive = score below 0.9;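 note: ELISA of cell-surface HLA-DR on HUVEC 24 h after dosing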); settings: primary human endothelial cells (HUVEC); actives raise or lower the signal
In short: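 ELISA readout of surface HLA-DR on human umbilical vein endothelium, taken 24 h after chemical treatment. Gain- and loss-of-signal were both fitted relative to DMSO.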

[15] = read-out: Interleukin-8 (IL8), CXCL8 (gene 3576); experiment: BSK_3C_IL8: BioMAP Diversity Plus: 3C Assay for Interleukin-8 (IL8) Biomarker Activity (AID 2283020; active = hit-call score of the fitted dose curve at least 0.9, where 1 is the maximum; inactive = score below 0.9); settings: primary human endothelial cells (HUVEC); actives raise or lower the signal
In short: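 Primary human umbilical vein endothelial cells were dosed for 24 h. IL-8 was quantified by ELISA and fitted bidirectionally against DMSO. Cytotoxicity was assessed in parallel cultures by SRB staining at 560 nm.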

[16] = read-out: Monokine induced gamma interferon (MIG), CXCL9 (gene 4283); experiment: BSK_3C_MIG: BioMAP Diversity Plus: 3C Assay for Monokine induced gamma interferon (MIG) Biomarker Activity (AID 2283021; active = hit-call score of the fitted dose curve at least 0.9, where 1 is the maximum; inactive = score below 0.9); settings: primary human endothelial cells (HUVEC); actives raise or lower the signal
In short: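 HUVEC primary endothelial cultures dosed with chemical; MIG quantified by ELISA at 24 h. Data fitted bidirectionally against DMSO control, with parallel SRB total-protein staining for cytotoxicity.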

[17] = biological target: human Retinoic Acid Receptor beta (RARb), RARB (gene 5915) (UniProt P10826); experiment: ATG_RARb_TRANS: Attagene TRANS-FACTORIAL HepG2 Assay for human Retinoic Acid Receptor beta (AID 2283004)
In short: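 Transient transfection of HepG2 with multiple reporter units → chemical dosing, 24 h → total RNA isolation → RT with oligo(dT) → reporter-specific PCR, 6-FAM primer extension, HpaI digest → capillary electrophoresis. Positive direction vs DMSO control.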

[18] = biological target: Retinoic acid receptor alpha (Homo sapiens) (UniProt P10276); experiment: ATG_RARa_TRANS: Attagene TRANS-FACTORIAL HepG2 Assay for human Retinoic Acid Receptor alpha (RARa) (AID 2283005)
In short: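 HepG2 cells transiently transfected with multiple reporter units expressing chimeric RARα-GAL4 fusion, with GAL4-UAS-driven reporters. After 24 h compound exposure, reporter mRNA induction quantified by RT-PCR and capillary electrophoresis with fluorescent labeling; gain-of-signal fitted relative to DMSO control.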

Measured: AC50

Chain of human Retinoic Acid Receptor beta (RARb), RARB (gene 5915) (P10826 whole entry, looked up): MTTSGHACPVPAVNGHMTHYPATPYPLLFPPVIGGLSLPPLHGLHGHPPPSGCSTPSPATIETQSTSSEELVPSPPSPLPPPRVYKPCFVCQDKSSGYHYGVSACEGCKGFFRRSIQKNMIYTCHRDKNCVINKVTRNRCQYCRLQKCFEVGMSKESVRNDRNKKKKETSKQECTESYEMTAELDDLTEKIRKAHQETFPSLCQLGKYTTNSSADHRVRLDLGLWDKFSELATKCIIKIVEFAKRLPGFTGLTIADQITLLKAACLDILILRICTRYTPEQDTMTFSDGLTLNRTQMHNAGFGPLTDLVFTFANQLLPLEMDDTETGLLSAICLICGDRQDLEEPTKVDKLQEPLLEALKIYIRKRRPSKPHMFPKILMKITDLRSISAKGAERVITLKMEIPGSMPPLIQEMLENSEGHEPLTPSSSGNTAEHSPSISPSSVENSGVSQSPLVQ
Chain of Nuclear receptor subfamily 1 group I member 2 (Homo sapiens) (O75469 whole entry, looked up, the tested form may be a part): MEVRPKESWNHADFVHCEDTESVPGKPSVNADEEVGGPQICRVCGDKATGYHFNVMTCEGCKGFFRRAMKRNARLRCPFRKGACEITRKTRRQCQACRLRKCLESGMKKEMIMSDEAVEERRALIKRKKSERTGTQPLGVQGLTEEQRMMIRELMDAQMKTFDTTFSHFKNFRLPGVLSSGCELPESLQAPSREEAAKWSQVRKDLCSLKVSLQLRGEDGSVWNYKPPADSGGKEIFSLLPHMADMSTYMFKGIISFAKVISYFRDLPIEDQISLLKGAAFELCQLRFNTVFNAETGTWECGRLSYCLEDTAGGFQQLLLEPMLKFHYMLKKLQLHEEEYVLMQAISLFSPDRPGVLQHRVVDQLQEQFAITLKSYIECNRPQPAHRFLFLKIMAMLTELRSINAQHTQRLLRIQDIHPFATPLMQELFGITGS
Chain of human RAR-related Orphan Receptor gamma (RORg), RORC (gene 6097) (P51449 whole entry, looked up, the tested form may be a part): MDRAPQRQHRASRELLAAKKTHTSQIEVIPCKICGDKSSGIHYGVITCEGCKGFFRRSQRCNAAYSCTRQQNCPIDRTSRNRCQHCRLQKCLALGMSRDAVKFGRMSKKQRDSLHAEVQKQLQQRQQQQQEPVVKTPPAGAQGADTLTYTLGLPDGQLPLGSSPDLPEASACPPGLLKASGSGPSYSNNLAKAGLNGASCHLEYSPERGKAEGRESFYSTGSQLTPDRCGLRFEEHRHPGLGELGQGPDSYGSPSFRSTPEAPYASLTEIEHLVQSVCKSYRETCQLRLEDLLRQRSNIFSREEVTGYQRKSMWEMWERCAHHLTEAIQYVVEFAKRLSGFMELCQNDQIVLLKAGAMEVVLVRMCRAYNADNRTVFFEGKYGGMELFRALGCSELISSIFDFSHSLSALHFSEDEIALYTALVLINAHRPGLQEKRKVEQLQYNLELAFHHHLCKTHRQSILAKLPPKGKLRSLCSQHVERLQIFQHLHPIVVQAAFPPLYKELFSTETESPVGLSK
Chain of Retinoic acid receptor RXR-alpha (Homo sapiens) (P19793 whole entry, looked up, the tested form may be a part): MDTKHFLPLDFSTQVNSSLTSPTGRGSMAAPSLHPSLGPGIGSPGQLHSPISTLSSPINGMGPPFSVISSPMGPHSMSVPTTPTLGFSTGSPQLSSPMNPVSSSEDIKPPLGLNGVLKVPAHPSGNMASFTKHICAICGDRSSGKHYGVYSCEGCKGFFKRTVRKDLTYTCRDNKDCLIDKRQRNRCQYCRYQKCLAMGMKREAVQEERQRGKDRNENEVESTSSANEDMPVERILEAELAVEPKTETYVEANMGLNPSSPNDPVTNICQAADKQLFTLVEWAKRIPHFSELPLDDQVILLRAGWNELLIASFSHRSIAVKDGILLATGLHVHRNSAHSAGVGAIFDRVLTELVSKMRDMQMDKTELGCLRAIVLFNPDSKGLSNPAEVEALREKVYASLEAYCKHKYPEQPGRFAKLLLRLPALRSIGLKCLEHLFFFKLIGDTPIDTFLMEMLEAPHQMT
Chain of human RAR-related Orphan Receptor beta (RORb), RORB (gene 6096) (Q92753 whole entry, looked up, the tested form may be a part): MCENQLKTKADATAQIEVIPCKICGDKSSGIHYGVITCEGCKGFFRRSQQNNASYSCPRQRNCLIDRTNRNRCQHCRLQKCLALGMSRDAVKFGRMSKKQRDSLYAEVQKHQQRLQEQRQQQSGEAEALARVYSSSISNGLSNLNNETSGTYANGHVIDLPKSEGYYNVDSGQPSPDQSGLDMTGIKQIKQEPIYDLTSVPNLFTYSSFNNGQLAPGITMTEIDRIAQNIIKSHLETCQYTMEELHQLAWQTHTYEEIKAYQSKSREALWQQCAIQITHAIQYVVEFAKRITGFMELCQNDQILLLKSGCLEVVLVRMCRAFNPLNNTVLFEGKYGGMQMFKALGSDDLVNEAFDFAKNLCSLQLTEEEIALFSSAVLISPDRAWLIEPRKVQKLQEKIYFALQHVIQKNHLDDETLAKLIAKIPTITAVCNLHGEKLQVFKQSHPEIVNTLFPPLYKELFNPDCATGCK
Chain of Peroxisome proliferator-activated receptor gamma (Homo sapiens) (P37231 whole entry, looked up, the tested form may be a part): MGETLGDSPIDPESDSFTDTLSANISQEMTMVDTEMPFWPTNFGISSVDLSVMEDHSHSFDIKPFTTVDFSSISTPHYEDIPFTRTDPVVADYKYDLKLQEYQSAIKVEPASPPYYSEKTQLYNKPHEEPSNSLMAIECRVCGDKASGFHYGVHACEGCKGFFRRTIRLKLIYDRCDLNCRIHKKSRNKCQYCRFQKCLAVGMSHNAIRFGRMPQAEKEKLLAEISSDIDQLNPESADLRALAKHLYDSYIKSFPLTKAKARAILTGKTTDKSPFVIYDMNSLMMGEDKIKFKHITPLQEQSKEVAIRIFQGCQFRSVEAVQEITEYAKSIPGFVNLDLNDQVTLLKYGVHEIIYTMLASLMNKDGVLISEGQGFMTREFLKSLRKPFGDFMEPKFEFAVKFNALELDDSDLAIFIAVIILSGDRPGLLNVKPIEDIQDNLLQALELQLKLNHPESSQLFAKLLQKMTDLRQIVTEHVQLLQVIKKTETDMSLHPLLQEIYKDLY
Chain of human Peroxisome Proliferator-activated Receptor delta (PPARd), PPARD (gene 5467) (Q03181 whole entry, looked up, the tested form may be a part): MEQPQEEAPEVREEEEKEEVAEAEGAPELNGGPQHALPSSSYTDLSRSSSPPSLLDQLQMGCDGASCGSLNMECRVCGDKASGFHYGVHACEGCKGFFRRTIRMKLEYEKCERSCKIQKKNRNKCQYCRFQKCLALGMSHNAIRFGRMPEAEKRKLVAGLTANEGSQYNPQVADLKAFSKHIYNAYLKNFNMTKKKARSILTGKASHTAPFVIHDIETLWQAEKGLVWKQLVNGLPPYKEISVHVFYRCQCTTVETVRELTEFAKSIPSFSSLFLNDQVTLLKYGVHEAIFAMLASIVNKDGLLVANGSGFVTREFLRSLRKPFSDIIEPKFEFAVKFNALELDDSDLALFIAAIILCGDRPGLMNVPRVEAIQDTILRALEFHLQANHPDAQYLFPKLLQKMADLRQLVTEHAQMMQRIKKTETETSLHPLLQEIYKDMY
Chain of human Retinoid X Receptor beta (RXRb), RXRB (gene 6257) (P28702 whole entry, looked up, the tested form may be a part): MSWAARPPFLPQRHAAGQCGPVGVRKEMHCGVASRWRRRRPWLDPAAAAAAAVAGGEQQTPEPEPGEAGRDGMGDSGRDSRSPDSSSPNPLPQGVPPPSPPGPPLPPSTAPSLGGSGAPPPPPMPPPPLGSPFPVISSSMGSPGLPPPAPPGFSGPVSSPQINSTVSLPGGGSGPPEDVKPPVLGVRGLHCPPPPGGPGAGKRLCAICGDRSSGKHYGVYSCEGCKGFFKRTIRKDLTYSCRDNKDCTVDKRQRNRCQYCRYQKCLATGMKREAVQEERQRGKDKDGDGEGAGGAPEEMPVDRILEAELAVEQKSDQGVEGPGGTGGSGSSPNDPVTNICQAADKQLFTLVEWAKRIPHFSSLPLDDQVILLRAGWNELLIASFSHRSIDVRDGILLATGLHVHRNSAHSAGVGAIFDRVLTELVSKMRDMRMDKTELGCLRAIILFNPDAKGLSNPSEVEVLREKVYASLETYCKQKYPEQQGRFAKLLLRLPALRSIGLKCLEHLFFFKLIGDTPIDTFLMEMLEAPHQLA
Chain of human Thyroid Receptor alpha (THRa1), THRA (gene 7067) (P10827 whole entry, looked up, the tested form may be a part): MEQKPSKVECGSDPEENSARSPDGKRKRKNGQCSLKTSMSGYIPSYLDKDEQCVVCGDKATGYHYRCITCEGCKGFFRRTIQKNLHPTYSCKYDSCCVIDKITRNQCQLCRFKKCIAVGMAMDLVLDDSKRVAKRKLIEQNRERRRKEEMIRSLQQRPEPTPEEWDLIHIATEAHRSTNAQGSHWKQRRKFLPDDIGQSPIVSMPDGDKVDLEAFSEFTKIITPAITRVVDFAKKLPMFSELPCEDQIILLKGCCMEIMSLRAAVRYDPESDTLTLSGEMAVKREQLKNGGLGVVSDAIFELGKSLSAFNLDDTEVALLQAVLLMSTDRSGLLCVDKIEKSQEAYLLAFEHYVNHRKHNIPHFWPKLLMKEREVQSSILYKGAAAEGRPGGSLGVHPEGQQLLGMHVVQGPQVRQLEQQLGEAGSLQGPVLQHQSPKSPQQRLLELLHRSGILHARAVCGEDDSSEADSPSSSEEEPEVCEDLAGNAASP
Chain of Retinoic acid receptor alpha (Homo sapiens) (P10276 whole entry, looked up, the tested form may be a part): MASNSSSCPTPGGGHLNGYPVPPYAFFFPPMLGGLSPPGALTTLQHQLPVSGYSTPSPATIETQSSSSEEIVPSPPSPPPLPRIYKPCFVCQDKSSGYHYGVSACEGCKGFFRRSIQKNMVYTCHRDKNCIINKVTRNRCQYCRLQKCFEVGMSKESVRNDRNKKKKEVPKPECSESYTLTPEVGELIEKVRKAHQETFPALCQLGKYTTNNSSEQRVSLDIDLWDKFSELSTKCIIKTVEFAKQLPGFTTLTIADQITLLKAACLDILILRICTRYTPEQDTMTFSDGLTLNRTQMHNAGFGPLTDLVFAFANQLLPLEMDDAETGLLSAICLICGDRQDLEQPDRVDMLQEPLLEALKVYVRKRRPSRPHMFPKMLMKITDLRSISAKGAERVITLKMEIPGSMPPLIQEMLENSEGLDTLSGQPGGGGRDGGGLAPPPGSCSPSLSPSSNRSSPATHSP

CN1[C@@H]2CC(OC(=O)[C@H](CO)c3ccccc3)C[C@H]1[C@@H]1O[C@@H]12 (stereo partly drawn)
inactive: [1] | [2] | [3] | [4] | [5] | [6] | [8]
active: [7] 160 µM

O=[N+]([O-])c1ccc(Nc2ccc(Nc3ccccc3)c(S(=O)(=O)O)c2)c([N+](=O)[O-])c1
inactive: [1] | [4] | [6]
active: [2] 17.9 µM | [3] 22.9 µM

CC(=O)OCCC(C)CC(C)(C)C (stereo not drawn)
not listed: [2] | [5] | [6] | [17] | [18]
inactive: all other assays above

O=Cc1ccc(F)cc1
inactive: [1] | [2] | [3] | [4] | [5] | [6] | [7]

CC(=O)c1c(C)cc(C(C)(C)C)cc1C
inactive: [1] | [17] | [18] | [2] | [3] | [6] | [8]
active: [7] 31.4 µM

COc1cc(C(C)(C)C)c(O)c(C(C)(C)C)c1
inactive: [1] | [2] | [3] | [8]
active: [6] 15.4 µM | [7] 0.745 µM

OCCOc1cccc(OCCO)c1
inactive: [1] | [17] | [2] | [3] | [5] | [8]

CC(C)=CCC[C@](C)(O)[C@@H]1CC=C(C)CC1
inactive: [1] | [17] | [18] | [2] | [4] | [5] | [7]
active: [3] 15 µM

CC(C)C(C)(C)C(C)(C)C(C)(C)S
inactive: [1] | [5] | [7]
active: [2] 100 µM | [3] 4.47 µM

C[C@]12CC[C@H]3[C@@H](CCC4=CC(=O)CC[C@@]43C)[C@@H]1CC[C@@H]2C(=O)CO
inactive: [1] | [2] | [6] | [8]
active: [3] 2.12 µM

Clc1nc(C(Cl)(Cl)Cl)c(Cl)c(Cl)c1Cl
active: [2] 1.45 µM | [3] 21.2 µM | [7] 21.8 µM
inactive: [1] | [4] | [5] | [6] | [8]

COc1ccc(Nc2ccccc2)c(C)c1
inactive: [1] | [6] | [8]
active: [2] 31.5 µM | [3] 11.1 µM | [7] 33.1 µM

CCN(CC)c1ccc2c(-c3ccccc3C(=O)O)c3ccc(=[N+](CC)CC)cc-3oc2c1
active: [2] 30.4 µM | [3] 0.335 µM
inactive: [1]
